Cruzain noTriton = qHTS Assay for Promiscuous and Specific Inhibitors of Cruzain (without detergent); Cruzipain (Trypanosoma cruzi), P25779; purified cruzain, Z-FR-AMC fluorescence, no detergent; Potency, µM, actives largely listed as inhibitors; actives 2.3% (n = 200,000); also: nearly all actives have a fitted effect of over 40% in size
Target sequence (P25779 123-467 limits assumed): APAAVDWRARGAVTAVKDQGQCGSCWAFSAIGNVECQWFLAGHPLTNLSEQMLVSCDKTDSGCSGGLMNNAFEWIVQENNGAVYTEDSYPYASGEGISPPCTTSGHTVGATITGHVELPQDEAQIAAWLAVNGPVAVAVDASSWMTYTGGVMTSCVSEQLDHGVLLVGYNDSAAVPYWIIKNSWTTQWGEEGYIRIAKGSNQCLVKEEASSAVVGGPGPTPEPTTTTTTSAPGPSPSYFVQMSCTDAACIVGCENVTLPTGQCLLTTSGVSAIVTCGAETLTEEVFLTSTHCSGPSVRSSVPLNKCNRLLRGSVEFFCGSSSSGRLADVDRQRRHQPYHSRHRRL
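Purified cruzain at 1.5 nM, pre-incubated 15 min with compound at room temperature in 100 mM sodium acetate pH 5.5, 5 mM DTT, 0.00005% Triton X-100. Reaction started with 2 uM Z-FR-AMC; AMC fluorescence increase over 60 s gives rate.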
Cruzain Triton = qHTS Assay for Promiscuous and Specific Inhibitors of Cruzain (with detergent). purified cruzain, Z-FR-AMC fluorescence, 0.01% Triton. Potency, µM, actives largely listed as inhibitors. Cruzipain (Trypanosoma cruzi), P25779. actives 0.43% (n = 200,000); also: nearly all actives have a fitted effect of over 40% in size
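Detergent-containing arm of a paired screen for aggregation-based inhibition: 0.01% Triton X-100 present. Cruzain at 1.5 nM cleaved 2 uM Z-FR-AMC at pH 5.5 with 5 mM DTT; AMC fluorescence gain over 60 s measured activity.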
Hits are given with their value; – = inactive; ? = inconclusive. Compounds with a hit are over-represented: about 2.4% of the library has one in this group of screens. Calls follow the shape of the dose curve; as a rule, active = well fitted curve in the direction sought with a large enough effect; inconclusive = small, poorly fitted or top-dose-only effect, or another doubt; inactive = no such curve, though single readings can be large; an effect the other way counts as inactive or inconclusive.

SMILES	Cruzain noTriton	Cruzain Triton
COc1cc(NC(=S)NC(=O)c2ccc(F)cc2)ccc1NC(=O)c1ccco1	?	–
O=C(c1cccs1)N1CCCc2cc(NS(=O)(=O)c3ccc(Br)cc3)ccc21	–	–
O=C(/C=C/c1ccc(Br)cc1)c1ccc(NC(=O)c2ccco2)cc1	–	–
Cn1ncc(C(=O)N2CCN(c3ccc(F)cc3)CC2)c1C1CCN(C(=O)OC(C)(C)C)CC1	?	–
CCOC(=O)c1sc(NC(=O)COC(=O)CNC(=O)c2ccco2)c(C(=O)OCC)c1C	?	–
Cc1cc(C)cc(N2Cc3ccccc3C2)c1	13µM	–
Cc1ccc(Cn2c(CNC(=O)CCc3ccccc3)nc3cccnc32)cc1	–	–
Cc1cccc(NC(=O)/C=C/c2ccc([N+](=O)[O-])s2)c1	?	–
O=C(N/N=C/c1cccnc1)c1cc2c(ccc3ccccc32)o1	–	–
Cc1ccccc1Nc1c(-c2cccnc2)nc2ccc(Cl)cn12	–	–
Cc1ccc(SCc2ccc(C(=O)Nc3cc([N+](=O)[O-])ccc3C)cc2)cc1	–	–
CCn1c(=O)cc(OCC(=O)N2CCN(c3ccc(C)cc3)C(C)C2)c2ccccc21 (stereo not drawn)	–	–
Cc1cc(O)ccc1Nc1nc2ccccc2nc1Nc1ccc(O)cc1C	10µM	–
COc1ccc(NC(=O)COC(=O)/C=C/C(=O)OCC(=O)Nc2ccc(OC)c(Cl)c2)cc1Cl	25µM	–
Cc1cc(C)c2c(CC(=O)Nc3c(C(=O)Nc4ccc(Cl)cc4)oc4ccccc34)coc2c1	–	–
COc1ccccc1-c1nc(C#N)c(N2CCN(C(c3ccccc3)c3ccccc3)CC2)o1	7.94µM	25.1µM
COc1ccc(N(CC(=O)Nc2ccc3c(c2)OCO3)S(=O)(=O)c2ccc(F)cc2)cc1	20µM	–
Cc1cccc(-c2noc(CN(C(=O)COc3ccc(Br)cc3C)C(C)C)n2)c1	–	–
COc1ccc(CN=Cc2[nH]c3ccc(Br)c(Cl)c3c2O)cc1	25.1µM	–
COc1ccc(NC(C)C(=O)N/N=C/c2ccccc2OCc2cccc(Br)c2)cc1 (stereo not drawn)	?	–
Cc1ccc(Cl)cc1N1C(=O)N(Cc2ccc(C#N)cc2)c2ccccc2S1(=O)=O	–	–
CCN(CC)C(=O)c1sc2c(c1C)c(=O)n(-c1ccc(Cl)c(Cl)c1)c(=O)n2Cc1cc(=O)n2ccccc2n1	?	–
O=C(/C=C\c1ccc2c(c1)OCO2)NC1CC(=O)N(c2ccc(Cl)cc2)C1 (stereo not drawn)	–	–
O=C(Nc1ccc(OC(=O)c2ccccc2)c(-c2nc3ccccc3s2)c1)c1ccccc1	7.94µM	–
CCOC(=O)c1ccccc1NC(=O)CSc1ccc(-c2sc(-c3ccccc3)nc2C)nn1	–	–
SMILES	Cruzain noTriton	Cruzain Triton
COc1ccc(NC(=O)Nc2nnc(-c3ccccc3SCc3ccccc3)s2)cc1	10µM	–
CCCC12CN3CC(CCC)(CN(C1)C3c1ccc(OCc3ccccc3)cc1)C2=O (stereo not drawn)	–	–
CN1Cc2c(N3CCOCC3)nc(SCc3ccccc3)c(C#N)c2CC1(C)C	–	–
Cc1ccc(S(=O)(=O)N(C)c2ccc(OCC(=O)Nc3nc4ccccc4s3)cc2)cc1	?	–
CC(C)C(NC(=O)c1ccccc1Cl)C(=O)OCc1nc2scc(-c3ccccc3Cl)c2c(=O)[nH]1 (stereo not drawn)	25µM	–
S=C(Nc1ccc(Oc2ccc(NC(=S)NC3CCCCC3)cc2)cc1)NC1CCCCC1	4µM	–
Cc1ccc(S(=O)(=O)/N=C2/C=C(Sc3ncn[nH]3)C(=O)c3ccccc32)cc1	?	–
CCOC(=O)Cn1nnnc1CN(Cc1ccc(OC)cc1)Cc1cc2cc(C)ccc2[nH]c1=O	?	–
O=C(Nc1cccc(NC(=O)c2ccccc2Cl)c1)c1cccc(Br)c1	7.9µM	–
O=C(CSc1nc2c([nH]c3ccccc32)c(=O)n1-c1ccccc1)N1CCCCCC1	–	–
CC(OC(=O)c1c2c(nc3ccccc13)/C(=C\c1ccc3c(c1)OCO3)CCC2)C(=O)Nc1ccc(S(N)(=O)=O)cc1 (stereo not drawn)	16µM	–
CC(=O)Nc1cccc(-c2csc(Nc3ccc(C)cn3)n2)c1	–	–
Cc1ccc(NC(=O)N(Cc2ccc3c(c2)OCO3)Cc2cc3cc4c(cc3[nH]c2=O)OCCO4)cc1	32µM	–
CC(C)CNC(=O)C(=O)Nc1c2c(nn1-c1ccc(Cl)cc1)CSC2	?	–
CCN(CC)S(=O)(=O)c1ccc2c(c1)N(CC(=O)N1CCN(c3ccc(Cl)cc3)CC1)C(=O)CO2	–	–
Cc1cc(C(=O)CSc2nnc(-c3ccc(F)cc3)o2)c(C)n1CC1COc2ccccc2O1 (stereo not drawn)	16µM	–
CC(Oc1ccccc1)C(=O)Nc1ccccc1C(=O)OCc1cc(=O)n2nc(C(C)C)sc2n1 (stereo not drawn)	–	–
O=C(COc1ccccc1F)Nc1ccc2oc(-c3cccc(Cl)c3)nc2c1	–	–
COc1ccc(S(=O)(=O)N2CCN(c3ccc(C)cc3C)CC2)cc1OC	?	–
COc1cc(C(=O)NC2CC(=O)N(c3cccc(F)c3)C2)cc(OC)c1OC (stereo not drawn)	–	–
CCc1ccc(CNC(=O)C(CC)n2ccc3cc(S(=O)(=O)N4CCCCC4)ccc32)cc1 (stereo not drawn)	–	–
COc1cc(C(=O)NCCCc2nc3ccccc3n2CC(C)C)cc(OC)c1OC	–	–
CNc1oc(-c2ccc(C)cc2)nc1P(=O)(c1ccccc1)c1ccccc1	–	11µM
Cc1ccc(NC2=C/C(=N/S(=O)(=O)c3cccs3)c3ccccc3C2=O)cc1C	10µM	–
CCOC(=O)c1ccccc1NC(=O)NCc1c(-n2cccc2)sc2c1CCCC2	–	–
SMILES	Cruzain noTriton	Cruzain Triton
COc1ccc(S(=O)(=O)n2nc(OC(=O)c3cccs3)cc2N)cc1	13µM	?
CC(C)[C@H](NC(=O)[C@H](CCCN=C(N)N)NC(=O)NC(Cc1ccccc1)C(=O)O)C(=O)NC(C=O)CCCN=C(N)N (stereo partly drawn)	0.032µM	0.035µM
Cc1ccc(NC(=O)c2ccc(OC(=O)COc3ccc(Cl)c(C)c3)cc2)cc1	16µM	–
COc1cc(/C=C(\C#N)c2nc3ccccc3c(=O)[nH]2)cc(OC)c1OC	–	–
COc1cc(C(=O)Nc2nc(-c3ccc(Cl)cc3)c(C)s2)ccc1OCC(=O)Nc1ccc(F)cc1	16µM	–
Cc1ccc(NC(=O)NCc2ccc3c(c2)CCN3C(=O)c2ccccc2)c(Cl)c1	–	–
Cc1csc(NC(=O)c2cc3c(C)nn(Cc4ccccc4Cl)c3s2)n1	25µM	–
CCc1nnc(NS(=O)(=O)c2ccc(NC(=S)Nc3ccc(F)cc3)cc2)s1	–	–
COc1ccccc1C(=O)Oc1c(Sc2ccccc2)c(C)nn1C(C)(C)C	–	–
O=C(COC(=O)c1ccc(-c2ccc([N+](=O)[O-])cc2)o1)NC(=O)NC1CCCCC1	?	–
O=C(O)c1ccc(COc2ccc3c4c(c(=O)oc3c2)CCC4)o1	–	–
CC1CCCN(C(=O)Cn2c(=O)n(CC3CCC(C(=O)NC(C)C)CC3)c(=O)c3sccc32)C1 (stereo not drawn)	–	–
CCc1ccc(NC(=O)N(Cc2ccco2)C(C)c2cccs2)cc1 (stereo not drawn)	–	–
CC1CCC(C(C)C)C(O)C1 (stereo not drawn)	–	–
COc1ccc(C(=O)COC(=O)C(Cc2c[nH]c3ccccc23)NC(=O)c2ccc(C(C)(C)C)cc2)cc1 (stereo not drawn)	12.6µM	–
CCOC(=O)CCN(c1ccccc1)S(=O)(=O)c1cc(-c2cc(C)no2)ccc1C	?	–
CC(C)CC(C(=O)Nc1ccc2c(c1)OCCO2)N1C(=O)c2ccccc2C1=O (stereo not drawn)	–	–
Cc1ccc2nc(SC(C)C(=O)NC3CCCc4ccccc43)[nH]c2c1 (stereo not drawn)	–	10µM
